What is called Inhibition is the drop in the measured response relative to a control, in per cent.

Data on 28 compounds can be found in ChEMBL document CHEMBL4513146, “CO-ADD screening of Karazin Kharkiv National University (Ukraine) compounds”.

One experiment has as its system Klebsiella pneumoniae. To be noted: Concentration 32 ug.mL-1;; ASSAY_TEST Inhibition of Bacterial Growth; detection method Absorption (OD600); MEDIA CAMHB; plate type 384well; NBS; CORNING #3640; time 18 hr.
Another experiment concerns Candida albicans. To be noted: Concentration 32 ug.mL-1; ASSAY_TEST Inhibition of Fungal Growth; detection method Absorption (OD530).
The test system of the next experiment is Cryptococcus neoformans. To be noted: Concentration 32 ug.mL-1; ASSAY_TEST Inhibition of Fungal Growth; detection method Resazurin; Absorption (OD600-OD570); plate type 384well; NBS; CORNING #3640.

Results with a measured potency or affinity are listed apart.

For `Cc1nnc2c(S(=O)(=O)N(Cc3ccc(F)cc3)c3ccc(F)c(F)c3)cccn12`, the Inhibition in the experiment on Klebsiella pneumoniae is 11.53%; with Candida albicans, 8.25%; in the experiment on Cryptococcus neoformans, -10.38%.
For `O=c1c2nn(Cc3cccc(Cl)c3)c(=O)n2ccn1-c1ccccc1`, in that order: 1.75%, 6.73% and -10.03%.
The corresponding values for `CCCCc1ccc(NC(=O)CSc2nnc3c4cc(-c5ccc(C)cc5)nn4ccn23)cc1` are 4.94%, 0.26% and -7.77%.
For `CC(C)c1ccc(N(Cc2cc(F)cc(F)c2)S(=O)(=O)c2cccn3cnnc23)cc1`, in that order: 4.84%, 0.58% and -6.06%.
For `O=C(Cn1nc2ccc(SC3CCCCC3)nn2c1=O)Nc1ccc2c(c1)CCC2`, the results for the Inhibition with Klebsiella pneumoniae, with Candida albicans and in the experiment with Cryptococcus neoformans were 11.52%, 2.83% and -22.07%, respectively.
For `COc1ccc(N2CCN(C(=O)Cn3nc4c(Oc5ccc(C)cc5)nccn4c3=O)CC2)cc1`, the values for the Inhibition in the experiment on Klebsiella pneumoniae, with Candida albicans and in the experiment on Cryptococcus neoformans were 7.21%, 1.27% and -9.68%, respectively.
The corresponding values for `O=C(Cn1nc2c(N3CCOCC3)nccn2c1=O)NCc1ccccc1Cl` are 10.56%, 3.88% and -5.18%.
For `N#Cc1ccccc1NC(=O)Cn1nc2c(Oc3ccccc3)nccn2c1=O`, in that order: 2.81%, -0.12% and -5.65%.
For `Cc1ccc(NC(=O)Cn2c(=O)c3nnc(C(C)C)n3c3ccccc32)c(C)c1`, in that order: 5.02%, 1.04% and -15.61%.
Take `CCc1ccc(N(Cc2ccc(C)cc2)S(=O)(=O)c2cccn3c(C)nnc23)cc1`: the Inhibition is 3.2% with Klebsiella pneumoniae, 0.84% in the experiment with Candida albicans and -6.65% in the experiment on Cryptococcus neoformans.
For `Cc1nnc2c(SCC(=O)N3CCN(c4ccc(F)cc4)CC3)nc3ccccc3n12`, in that order: 12.85%, 2.24% and -2.43%.
The corresponding values for `CCc1ccccc1NC(=O)CSc1nnc2c(=O)n(-c3ccccc3)ccn12` are 11.56%, -0.14% and -23.92%.
The corresponding values for `COc1cccc(-n2ccn3c(SCc4cccc(C(F)(F)F)c4)nnc3c2=O)c1` are -17.2%, 12.49% and -6.54%.
For the compound `O=c1n(Cc2cccc(Br)c2)nc2ccc(-c3ccccc3)nn12`, the Inhibition is 10.27% in the experiment with Klebsiella pneumoniae, 5.28% with Candida albicans and -13.38% in the experiment with Cryptococcus neoformans.
The corresponding values for `COC(=O)c1ccc(NC(=O)Cn2nc3ccc(C(=O)NCc4ccccc4)cn3c2=O)cc1` are 7.68%, 0.61% and -23.41%.
In the case of `COc1ccc(NC(=O)Cn2nc3cc(C)nc(Nc4cc(C)cc(C)c4)n3c2=O)cc1`, the Inhibition was 10.21% in the experiment on Klebsiella pneumoniae, 1.22% in the experiment on Candida albicans and -8.99% in the experiment on Cryptococcus neoformans.
As to `COC(=O)c1ccc(NC(=O)Cn2nc3c4cc(-c5ccc(OC)cc5)nn4ccn3c2=O)cc1`, the values for the Inhibition in the experiment with Klebsiella pneumoniae, in the experiment with Candida albicans and with Cryptococcus neoformans were 9.58%, 0.9% and -33.46%, respectively.
The corresponding values for `Cc1ccc(NC(=O)Cn2nc3c(Oc4ccccc4C)nccn3c2=O)cc1F` are 11.18%, -0.61% and -11.02%.
For `COc1ccc(-c2cc3c4nnc(SCC(=O)Nc5cc(F)ccc5C)n4ccn3n2)cc1`, in that order: -19.37%, 1.81% and -16.34%.
The corresponding values for `COc1ccc(C(=O)CSc2nnc3c(=O)n(-c4ccccc4)ccn23)cc1OC` are -1.19%, 25.44% and -8.66%.
On to `CCCCOc1ccc(-c2cc3c4nnc(SCC(=O)N(CC)c5ccccc5)n4ccn3n2)cc1`, for which the Inhibition with Klebsiella pneumoniae was 16.4%; in the experiment with Candida albicans, 5.05%; in the experiment with Cryptococcus neoformans, -16.28%.
The corresponding values for `CCc1ccccc1Sc1nccn2c(=O)n(CC(=O)NCc3ccc(OC)cc3)nc12` are 1.83%, 2.04% and -1.62%.
In the case of `COc1ccc(C)cc1NC(=O)Cn1nc2cc(C)nc(Nc3ccc(F)cc3)n2c1=O`, the Inhibition with Klebsiella pneumoniae is listed as 2.21%; in the experiment with Candida albicans it was 2.84%; in the experiment with Cryptococcus neoformans it was -7.79%.
For `Cc1ccc(N(Cc2cc(F)cc(F)c2)S(=O)(=O)c2cccn3c(C)nnc23)cc1`, in that order: 11.68%, 5.37% and -9.88%.
As for `CCCCOc1ccc(-c2cc3c4nnc(SCC(=O)Nc5ccc(C)c(F)c5)n4ccn3n2)cc1`, the Inhibition in the experiment with Klebsiella pneumoniae is reported as 6.88%; in the experiment on Candida albicans it was 11.03%; in the experiment on Cryptococcus neoformans it was -15.89%.
For `COc1cccc(NC(=O)Cn2nc3c(Oc4ccccc4)nccn3c2=O)c1`, in that order: -9.5%, 1.78% and -2.51%.
Take `Cc1cc2nn(CC(=O)Nc3cccc(F)c3)c(=O)n2c(Nc2ccc(F)c(C)c2)n1`: the Inhibition with Klebsiella pneumoniae is 7.53%; with Candida albicans, 6.76%; with Cryptococcus neoformans it was -7%.
For `O=c1c2sccc2n2c(=O)n(Cc3cccc(Br)c3)nc2n1Cc1cccs1`, in that order: -22.43%, 62.43% and -21.53%.
